Results as given in PubChem BioAssay AID1159580 (chemical genetic matrix, 2015).
“And” between values parts separate entries of the source, which are not always exact repeats. Equal values may be shown once. About 2,000 (36%) of roughly 5,500 compounds were called active. Roughly 18% stayed inconclusive and do not appear here. Rule as the data show it: active = normalized growth mostly below about 0.91 (no sharp cut-off); inconclusive = no clear call, values can overlap the other calls; inactive = mostly above about 0.92. This is one part of the list.

Experiment: chemical genetic growth profiling, strain panel (AID 1159580);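 also: tested at 20 µM; growth read once vehicle control cultures reached saturation at 30 °C; 1 = growth at the plate median or of vehicle wells; lower values mean less growth of the strain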
Conditions: growth OD

Measured: normalized growth

CN1Cc2c(N)cccc2C(c2ccccc2)C1 (centres undefined)
inactive: S. cerevisiae deletion strains, locus YJR075W, strain HOC1, stronger effect = lower value 1.01 and 0.995 | S. cerevisiae deletion strains, locus YKL009W, strain mrt4, stronger effect = lower value 1 | S. cerevisiae deletion strains, locus YKL068W, stronger effect = lower value 1 | S. cerevisiae deletion strains, locus YKL085W, strain MDH1 (second series), stronger effect = lower value 1.01 | S. cerevisiae deletion strains, locus YKL085W, strain MDH1, stronger effect = lower value 1.01 | S. cerevisiae deletion strains, locus YKL160W, strain elf1, stronger effect = lower value 1.02 | S. cerevisiae deletion strains, locus YKL190W, strain CNB1, stronger effect = lower value 1.01 | S. cerevisiae deletion strains, locus YKR001C, strain vps1, stronger effect = lower value 1 | S. cerevisiae deletion strains, locus YKR026C, strain gcn3, stronger effect = lower value 1.01 | S. cerevisiae deletion strains, locus YKR091W, strain srl3, stronger effect = lower value 1 | S. cerevisiae deletion strains, locus YLL001W, strain dnm1, stronger effect = lower value 1.01 | S. cerevisiae deletion strains, locus YLL026W, stronger effect = lower value 1.01 | S. cerevisiae deletion strains, locus YLL041C, strain sdh2, stronger effect = lower value 1.01 | S. cerevisiae deletion strains, locus YLR027C, strain aat2, stronger effect = lower value 1.02 | S. cerevisiae deletion strains, locus YLR039C, strain RIC1, stronger effect = lower value 1.03 | S. cerevisiae deletion strains, locus YLR058C, strain SHM2, stronger effect = lower value 1 | S. cerevisiae deletion strains, locus YLR102C, strain apc9, stronger effect = lower value 1.01 | S. cerevisiae deletion strains, locus YLR113W, strain HOG1, stronger effect = lower value 0.982 | S. cerevisiae deletion strains, locus YLR221C, strain rsa3, stronger effect = lower value 0.994 | S. cerevisiae deletion strains, locus YLR258W, strain gsy2, stronger effect = lower value 0.99 | S. cerevisiae deletion strains, locus YLR262C, strain YPT6 (second series), stronger effect = lower value 1.03 | S. cerevisiae deletion strains, locus YLR262C, strain YPT6, stronger effect = lower value 1.05 | S. cerevisiae deletion strains, locus YLR268W, strain sec22, stronger effect = lower value 1.02 | S. cerevisiae deletion strains, locus YLR320W, strain mms22, stronger effect = lower value 0.971 | S. cerevisiae deletion strains, locus YLR330W, strain CHS5, stronger effect = lower value 1.01 | S. cerevisiae deletion strains, locus YLR342W, strain FKS1 (second series), stronger effect = lower value 1.06 | S. cerevisiae deletion strains, locus YLR342W, strain FKS1, stronger effect = lower value 1.01 | S. cerevisiae deletion strains, locus YLR357W, strain rsc2, stronger effect = lower value 0.982 | S. cerevisiae deletion strains, locus YLR370C, strain arc18, stronger effect = lower value 1 | S. cerevisiae deletion strains, locus YLR371W, strain rom2, stronger effect = lower value 1.02 | S. cerevisiae deletion strains, locus YLR384C, strain iki3, stronger effect = lower value 1.01 | S. cerevisiae deletion strains, locus YLR418C, strain cdc73, stronger effect = lower value 1.01 | S. cerevisiae deletion strains, locus YML016C, strain PPZ1, stronger effect = lower value 1 | S. cerevisiae deletion strains, locus YML032C, strain rad52, stronger effect = lower value 0.994 | S. cerevisiae deletion strains, locus YML120C, strain ndi1, stronger effect = lower value 1.02 | S. cerevisiae deletion strains, locus YML124C, strain tub3, stronger effect = lower value 1.01 | S. cerevisiae deletion strains, locus YMR058W, strain fet3, stronger effect = lower value 1.02 | S. cerevisiae deletion strains, locus YMR078C, strain ctf18, stronger effect = lower value 1.02 | S. cerevisiae deletion strains, locus YMR125W, strain sto1, stronger effect = lower value 0.995 | S. cerevisiae deletion strains, locus YMR129W, stronger effect = lower value 1.01 | S. cerevisiae deletion strains, locus YMR205C, strain PFK2, stronger effect = lower value 1.04 | S. cerevisiae deletion strains, locus YMR223W, strain ubp8, stronger effect = lower value 1.03 | S. cerevisiae deletion strains, locus YMR231W, strain pep5, stronger effect = lower value 1 | S. cerevisiae deletion strains, locus YMR263W, strain SAP30, stronger effect = lower value 1 | S. cerevisiae deletion strains, locus YMR307W, strain GAS1, stronger effect = lower value 1.02 | S. cerevisiae deletion strains, locus YNL067W, strain RPL9B, stronger effect = lower value 0.988 | S. cerevisiae deletion strains, locus YNL071W, strain lat1, stronger effect = lower value 1.01 | S. cerevisiae deletion strains, locus YNL153C, strain GIM3, stronger effect = lower value 0.969 | S. cerevisiae deletion strains, locus YNL175C, strain NOP13, stronger effect = lower value 0.977 | S. cerevisiae deletion strains, locus YNL183C, strain NPR1, stronger effect = lower value 0.929 | S. cerevisiae deletion strains, locus YNL197C, strain WHI3, stronger effect = lower value 0.984 | S. cerevisiae deletion strains, locus YNL209W, strain ssb2, stronger effect = lower value 0.994 | S. cerevisiae deletion strains, locus YNL224C, strain SQS1, stronger effect = lower value 0.998 | S. cerevisiae deletion strains, locus YNL233W, strain BNI4, stronger effect = lower value 0.981 | S. cerevisiae deletion strains, locus YNL248C, strain rpa49, stronger effect = lower value 1.03 | S. cerevisiae deletion strains, locus YNL250W, strain rad50, stronger effect = lower value 1.02 | S. cerevisiae deletion strains, locus YNL271C, strain bni1, stronger effect = lower value 1.01 | S. cerevisiae deletion strains, locus YNL298W, strain CLA4, stronger effect = lower value 1.01 | S. cerevisiae deletion strains, locus YNL307C, strain MCK1, stronger effect = lower value 1.02 | S. cerevisiae deletion strains, locus YNL322C, strain KRE1 (second series), stronger effect = lower value 1.01 | S. cerevisiae deletion strains, locus YNR049C, strain mso1, stronger effect = lower value 1.02 | S. cerevisiae deletion strains, locus YNR052C, strain pop2, stronger effect = lower value 1.02 | S. cerevisiae deletion strains, locus YOL006C, strain TOP1, stronger effect = lower value 0.997 | S. cerevisiae deletion strains, locus YOL012C, strain htz1 0.779 | S. cerevisiae deletion strains, locus YOL147C, strain pex11, stronger effect = lower value 1.01 | S. cerevisiae deletion strains, locus YOR001W, strain rrp6, stronger effect = lower value 1.02 | S. cerevisiae deletion strains, locus YOR061W, strain CKA2, stronger effect = lower value 1.01 | S. cerevisiae deletion strains, locus YOR069W, strain VPS5, stronger effect = lower value 1.01 | S. cerevisiae deletion strains, locus YOR070C, strain gyp1, stronger effect = lower value 1 | S. cerevisiae deletion strains, locus YOR080W, strain dia2, stronger effect = lower value 1.02 | S. cerevisiae deletion strains, locus YOR083W, strain WHI5 (second series), stronger effect = lower value 0.983 | S. cerevisiae deletion strains, locus YOR083W, strain WHI5, stronger effect = lower value 0.989 | S. cerevisiae deletion strains, locus YOR106W, strain vam3, stronger effect = lower value 1.03 | S. cerevisiae deletion strains, locus YOR136W, strain idh2, stronger effect = lower value 1.01 | S. cerevisiae deletion strains, locus YOR144C, strain elg1, stronger effect = lower value 1.01 | S. cerevisiae deletion strains, locus YOR184W, strain ser1, stronger effect = lower value 1.01 | S. cerevisiae deletion strains, locus YOR231W, strain MKK1, stronger effect = lower value 0.986 | S. cerevisiae deletion strains, locus YOR265W, strain rbl2, stronger effect = lower value 1.01 | S. cerevisiae deletion strains, locus YOR270C, strain vph1, stronger effect = lower value 1.04 | S. cerevisiae deletion strains, locus YOR290C, strain snf2, stronger effect = lower value 0.99 | S. cerevisiae deletion strains, locus YOR316C, strain cot1, stronger effect = lower value 1.02 | S. cerevisiae deletion strains, locus YPL051W, strain arl3, stronger effect = lower value 1.01 | S. cerevisiae deletion strains, locus YPL055C, strain LGE1, stronger effect = lower value 0.96 and 0.983 | S. cerevisiae deletion strains, locus YPL078C, strain atp4, stronger effect = lower value 1.03 | S. cerevisiae deletion strains, locus YPL106C, strain sse1, stronger effect = lower value 0.969 | S. cerevisiae deletion strains, locus YPL240C, strain hsp82, stronger effect = lower value 1 | S. cerevisiae deletion strains, locus YPL241C, strain CIN2, stronger effect = lower value 1.01 and 0.99 | S. cerevisiae deletion strains, locus YPL256C, strain CLN2, stronger effect = lower value 0.974 | S. cerevisiae deletion strains, locus YPR119W, strain clb2, stronger effect = lower value 1.01 | S. cerevisiae deletion strains, locus YPR141C, strain kar3, stronger effect = lower value 1.02 | S. cerevisiae deletion strains, locus YPR163C, strain tif3, stronger effect = lower value 1.01 | S. cerevisiae deletion strains, locus YPR167C, strain met16, stronger effect = lower value 1.01 | S. cerevisiae deletion strains, strain wtn01, stronger effect = lower value 1.02 | S. cerevisiae strains, strain wild type, stronger effect = lower value 1
